In PubChem BioAssay (EPA / NIEHS):
Inconclusive results are not listed. Calls of active or inactive are those of the source. Rule for the calls: active = hit-call score of the fitted dose curve at least 0.9, where 1 is the maximum; inconclusive = response in the unintended direction; inactive = score below 0.9.

System: not listed separately
Assay: ATG_M_19_TRANS: Attagene TRANS-FACTORIAL HepG2 Assay for M19 Transcription Factor (Internal Marker) (AID 2282974)
Settings: HepG2 Attagene TRANS-FACTORIAL M19 internal marker reporter
Method in brief: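 Reporter mRNA induction was measured in transfected HepG2 cells 24 h after dosing. Endpoint fitted upward relative to DMSO and serves as a background control within the multiplexed TRANS panel.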

Row | Compound | outcome
1 | O=C(O)c1cc(C(=O)O)cc([N+](=O)[O-])c1 | inactive
2 | O=C1c2ccccc2C(=O)c2c(O)ccc(O)c21 | inactive
3 | COS(=O)(=O)O | inactive
4 | Cc1occc(=O)c1OC(=O)C(C)C | inactive
5 | CC1=NN(c2ccc(S(=O)(=O)O)cc2)C(=O)C1 | inactive
6 | CC(C)NCC(O)COc1ccc(CC(N)=O)cc1 (configuration not stated) | inactive
7 | O=C(O)c1cccnc1C(=O)O | inactive
8 | CCCC(=O)c1ccccc1 | inactive
9 | CCCCCCCCC=CCCCCCCCC1=NCCN1CCO | inactive
10 | C=C(C)[C@@H]1CC=C(C)C(=O)C1 | inactive
11 | COc1cc(CCC(C)=O)ccc1O | inactive
12 | CC=Cc1ccc(OC)c(OC)c1 | inactive
13 | CC[N+](C)(CC)CC | inactive
14 | C[Si](C)(C)O[Si](C)(C)C | inactive
15 | C=Cc1ccncc1 | inactive
16 | Clc1cc(Cl)c(-c2c(Cl)c(Cl)cc(Cl)c2Cl)cc1Cl | inactive
17 | C=CCCCCCCCCCC | inactive
18 | CC(C)CCOC(=O)c1ccccc1 | inactive
19 | O=C(c1ccccc1)C(O)c1ccccc1 (configuration not stated) | inactive
20 | CCCCCCCCCCCCS(=O)(=O)Cl | inactive
21 | CCOc1ccc(NC(=O)CC(C)=O)cc1 | inactive
22 | O=P(O)(O)O | inactive

System: not listed separately
Assay: ATG_GAL4_TRANS: Attagene TRANS-FACTORIAL HepG2 Assay for GAL4 (Internal Marker) (AID 2282976)
Settings: HepG2 Attagene TRANS GAL4 internal marker reporter
Method in brief: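 HepG2 cells transiently transfected with multiplexed GAL4-UAS reporter constructs were dosed for 24 h. Reporter mRNA was measured by RT-PCR, 6-FAM primer extension, HpaI digestion and capillary electrophoresis, and gain of signal was fitted relative to DMSO.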

Row | Compound | outcome
23 | O=C(O)c1cc(C(=O)O)cc([N+](=O)[O-])c1 | inactive
24 | COS(=O)(=O)O | inactive
25 | CC(C)NCC(O)COc1ccc(CC(N)=O)cc1 (configuration not stated) | inactive
26 | CCCC(=O)c1ccccc1 | inactive
27 | COc1cc(CCC(C)=O)ccc1O | inactive
28 | CC[N+](C)(CC)CC | inactive
29 | CCOC(=O)CN | inactive
30 | CS(=O)(=O)c1ccc(Cl)cc1 | inactive
31 | CC(C)CCOC(=O)c1ccccc1 | inactive
32 | CCCCCCCCCCCCCC(=O)OCC(O)CO (configuration not stated) | inactive
33 | O=P(O)(O)O | inactive

Target: Estrogen-related receptor gamma (Homo sapiens) (UniProt P62508)
Assay: ATG_ERRg_TRANS: Attagene TRANS-FACTORIAL HepG2 Assay for human Estrogen-Related Receptor gamma (ERRg) (AID 2282977);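 note: hits increase reporter signal over DMSO so potencies reflect activators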
Settings: HepG2 Attagene TRANS reporter, ERRg transactivation
Method in brief: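 Transient HepG2 transfectants, 24 h compound exposure, GAL4-UAS reporter mRNA by RT-PCR/6-FAM labelling/capillary electrophoresis; positive direction vs DMSO.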

Chain of Estrogen-related receptor gamma (Homo sapiens) (P62508 whole entry, looked up): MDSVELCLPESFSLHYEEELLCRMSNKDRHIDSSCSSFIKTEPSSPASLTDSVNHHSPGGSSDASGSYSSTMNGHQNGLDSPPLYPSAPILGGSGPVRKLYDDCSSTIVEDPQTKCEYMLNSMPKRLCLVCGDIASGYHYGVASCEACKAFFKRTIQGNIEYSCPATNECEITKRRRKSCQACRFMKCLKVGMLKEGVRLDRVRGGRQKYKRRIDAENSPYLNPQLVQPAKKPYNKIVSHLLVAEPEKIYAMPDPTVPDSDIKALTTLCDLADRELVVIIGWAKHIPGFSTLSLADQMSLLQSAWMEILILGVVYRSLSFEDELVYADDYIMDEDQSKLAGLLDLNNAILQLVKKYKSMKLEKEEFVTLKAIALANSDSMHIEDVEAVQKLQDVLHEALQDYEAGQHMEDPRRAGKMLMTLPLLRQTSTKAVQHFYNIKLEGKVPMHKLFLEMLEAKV

Row | Compound | outcome
34 | O=C1c2ccccc2C(=O)c2c(O)ccc(O)c21 | inactive
35 | Cc1ncc([N+](=O)[O-])n1CCO | inactive
36 | CCCC(=O)c1ccccc1 | inactive
37 | CCCCCCCCC=CCCCCCCCC1=NCCN1CCO | inactive
38 | COc1cc(CCC(C)=O)ccc1O | inactive
39 | C=Cc1ccncc1 | inactive
40 | COC(=O)C=C(C)CCC=C(C)C | inactive
41 | CS(=O)(=O)c1ccc(Cl)cc1 | inactive
42 | CCOc1ccc(NC(=O)CC(C)=O)cc1 | inactive
